An excerpt weighted towards active compounds, which were near 9.9% of everything screened.
KB-V1 cytotox: kills drug-selected multidrug resistant KB-V1 cells; KB-V1 MDR cells viability, CellTiter-Glo, 72 h; Potency, µM (series often up to 46.1 µM), most hits filed as cytotoxic; 400,000 tested, 3.4% active; further: potency means the concentration at half of the fitted maximal effect; on the % scale 0 is the no-effect control and ±100 the full control effect; nearly all actives have a fitted effect of over 60% in size
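Cytotoxicity toward P-gp-expressing KB-V1 cells was determined as loss of CellTiter-Glo luminescence after 72 h at 37 degrees C. Compounds were tested in quantitative HTS format across a concentration range, with curves fitted to normalized data.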
KB-3-1 tox: kills parental KB-3-1 adenocarcinoma cells. KB-3-1 viability, CellTiter-Glo ATP luminescence, 72 h. Potency, µM (top dose mostly 46.1 µM), usual class: cytotoxic. 400,000 tested, 1.4% active; further: potency means the concentration at half of the fitted maximal effect; on the % scale 0 is the no-effect control and ±100 the full control effect; nearly all actives have a fitted effect of over 60% in size
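Here the drug-naive KB-3-1 line serves as comparator for MDR sub-line selectivity; cells received compound titrations, 72 h at 37 °C, then CellTiter-Glo readout.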
IL1B secr inh: blocks inflammasome-driven IL-1 beta release | THP-1 LPS/ATP IL-1B secretion, AlphaLISA, 16 h; stronger effect = lower value | activity change, % at 57.5 µM | 360,000 tested, 4.7% active; in the data active means activity change below about -50%; inconclusive means mostly about -30% to -49%; further: on the % scale 0 is the no-effect control and ±100 the full control effect
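Secreted IL-1B measured by AlphaLISA bead assay after 16 h compound exposure of THP-1 cells; compounds (final up to 57.5 uM) added 1 h before LPS (250 ng/mL) and ATP (1.25 mM) stimulation; lower signal means less secretion.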
SW480 rereplic: inducers of DNA re-replication in SW480 colon cancer cells; Potency, µM (highest dose often 46.1 µM), inactives show top-dose re-replication activation, actives largely listed as activators; 340,000 tested, 1.8% active; AID 624297; SW480 DNA re-replication, Hoechst DNA content imaging, 48 h; further: potency means the concentration at half of the fitted maximal effect; % of control where 0% means no effect; nearly all actives have a fitted effect of over 55% in size
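250 cells/well; 23 nL cpd via pin tool; 48 hr, 37 C, 5% CO2; Hoechst 40 min; imager read of total nuclear intensity, ex 405/em 500-530 nm.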
MCF10A rerep: induces DNA re-replication in MCF 10a normal breast cells | MCF 10A DNA re-replication, Hoechst nuclear intensity, 48 h | Potency, µM (titrated, usually from 46.1 µM), for the others: at the highest dose activity, positive = re-replication, most hits filed as activators | 350,000 tested, 2.9% active; further: potency means the concentration at half of the fitted maximal effect; % of control where 0% means no effect; nearly all actives have a fitted effect of over 50% in size
Numbers without * were called inactive; i = inactive; ? = inconclusive; . = no result shown; [ ] = another dose, or the depositor's remark. Unless noted, the call rests on the fitted dose curve; in most records, active means well fitted curve in the direction sought with a large enough effect; inconclusive means small, poorly fitted or top-dose-only effect, or another doubt; inactive means no such curve, though single readings can be large; an effect the other way counts as inactive or inconclusive.

SMILES | KB-V1 cytotox | KB-3-1 tox | IL1B secr inh | SW480 rereplic | MCF10A rerep
COc1cnc(-c2ccccn2)nc1Sc1c(Cl)cccc1Cl | 2.9µM* | ? | 33 | 15µM* | ?
O=C(COC(=O)c1ccc(S(=O)(=O)N2CCCC2)cc1)Nc1cccnc1Cl | i | i | 22 | 9% | -14%
COc1cccc(C=NNc2nnc(NN=Cc3cccc(OC)c3OC)c3ccccc23)c1OC | ? | ? | -63* | -4% | ?
CCCCN(C)/C=N/c1c(C#N)cnn1-c1ccc(C)cc1 | 5.8µM* | ? | -16 | 4% | ?
Cc1cc2c(cc1C)C(c1ccccc1F)CC(=O)N2 (stereo unspecified) | ? | 5.8µM* | 2 | ? | 24%
CCOC(=O)Cn1nc(C)n(-c2ccccc2)c1=O | i | i | 1 | -5% | 3%
O=C(Cn1ncc(Cl)c(Cl)c1=O)NC(=O)NC1CCCCC1 | ? | ? | -103* | 13µM* | 8.2µM*
O=C(CN1CCN(c2ccccn2)CC1)N1c2ccccc2Sc2ccc(C(F)(F)F)cc21 | ? | ? | -6 | ? | 23%
O=C(CCl)c1ccc2c(c1)CCN2C(=O)C1CCCCC1 | i | ? | -103* | ? | ?
CC(=O)Nc1ccc(S[C@@H](CCN2CC[C@H](C(C)(C)C)CCC2=O)c2ccccc2)cc1 | ? | ? | -74* | 0% | ?
C=CCn1c(SCc2c(C)noc2C)nc2ccccc2c1=O | ? | ? | 40 | 0.65µM* | 7.3µM*
Cc1ccc(C2C=C(c3ccccc3OC(F)F)Nc3ncnn32)cc1 (stereo unspecified) | 21µM* | ? | -3 | -206% | 14%
COc1ccc(CC(N)c2csc(NC(=O)Nc3cccc(C(F)(F)F)c3)n2)cc1 (stereo unspecified) | ? | ? | -57* | . | .
N=c1c(C(=O)NCCc2ccccc2)cc2c(=O)n3ccccc3nc2n1CC1CCCO1 (stereo unspecified) | i | i | 22 | 2.6µM* | 18µM*
O=S(=O)(Nc1cccc2cccnc12)c1ccccc1 | ? | ? | -104* | 23µM* | 21µM*
O=C(NC1CCCCC1)c1ccc(COCC(F)(F)F)o1 | i | i | 1 | 3% | 9%
O=C(Cn1c(=O)n(-c2ccccc2)c(=O)c2oc3ccccc3c21)Nc1ccccc1 | 15µM* | i | -10 | -4% | ?
O=C(CCl)N=c1sccn1Cc1ccccc1Cl | ? | ? | -100* | ? | ?
OC1CCN(Cc2cccc(Oc3ccccc3)c2)CC1 | i | i | 0 | -7% | 17%
CN(C)/C=C1\C=Cc2ccccc21 | i | i | . | . | .
Cc1cc(C(=O)N/N=C/c2ccc(-c3cccc(Br)c3)o2)n[nH]1 | i | i | -2 | 21µM* | ?
COc1ccccc1Cn1c(=S)[nH]c2cc(C(=O)N3CCC(C(N)=O)CC3)ccc2c1=O | i | i | 30 | 5% | 12%
COc1cc(C2NC(=O)NC(C)=C2C(=O)OC(C)(C)C)ccc1OCC(N)=O (stereo unspecified) | i | i | 5 | -20% | 0%
CCc1ccc(NC(=O)CCn2nc(-c3ccccc3OC)c3c(C)cc(C)nc32)cc1 | i | i | . | . | .
Cc1ccc(C(=O)Nc2cccc3ccccc23)o1 | i | i | -5 | 5.2µM* | ?
SMILES | KB-V1 cytotox | KB-3-1 tox | IL1B secr inh | SW480 rereplic | MCF10A rerep
Cc1nc2cccnc2n1-c1cccc(C(=O)NCc2ccc(OC(C)C)cc2)c1 | i | i | . | . | .
COc1ccc(C(CNC(=O)COc2cccc(C(F)(F)F)c2)N2CCCC2)cc1 (stereo unspecified) | i | i | -1 | -19% | 3%
COc1ccc(CCN2C(=O)C(Oc3ccccc3C)C2c2ccc3c(c2)OCO3)cc1 (stereo unspecified) | 10µM* | i | ? | 4% | ?
O=C(CNS(=O)(=O)c1ccc([N+](=O)[O-])cc1)N/N=C/c1ccc(O)cc1O | i | ? | 87 | ? | 20%
COCCNC(=O)C1(C)CCCN(C(=O)COc2ccccc2)C1 (stereo unspecified) | i | i | -85* | . | .
O=[N+]([O-])c1ccc2c(c1)C=C/C2=C\c1ccc(C=S)cc1 | ? | i | . | . | .
O=C(O)Cc1sc(Nc2cccc3ccccc23)nc1-c1ccc(Cl)cc1 | i | i | 22 | 5% | 7.3µM*
CC(/C=C1\SC(=S)N(CCCC(=O)Nc2ccc(C(=O)O)c(O)c2)C1=O)=C\c1ccccc1 | i | i | -55* | ? | ?
CCOC(=O)c1ccc2c(c1)n(CCO)c(C)[n+]2CC | i | i | 5 | -4% | -5%
COc1ccc(C(NC(C)=O)c2ccc3cccnc3c2O)c(OC)c1 (stereo unspecified) | ? | 7.3µM* | 111 | 2.9µM* | 13%
Cc1ccc(C(=O)CSC2=C(C#N)C(c3ccco3)CC(=O)N2)c(C)c1 (stereo unspecified) | 15µM* | i | -8 | -3% | 25%
CN(C)c1oc(-c2ccco2)nc1S(=O)(=O)c1ccc(Br)cc1 | 4.6µM* | i | -3 | -2% | 5%
O=C(NC1CC1(c1ccccc1)c1ccccc1)c1ccccc1 (stereo unspecified) | 16µM* | ? | -17 | 13% | 16%
COc1ccccc1NC(=O)CSc1nnnn1-c1ccc(F)cc1 | i | i | -17 | -7% | -1%
CC(C)(C)C(=O)Cn1ncc(Br)c(Br)c1=O | i | 10µM* | -100* | 7.3µM* | 5.8µM*
OC1(CNCc2cn[nH]c2-c2cc3ccccc3o2)CCCCC1 | i | i | -91* | 14% | ?
CCOC(=O)c1c(C)[nH]c(C(=O)N(C)CC(=O)Nc2ccc(OCC)c(OCC)c2)c1C | i | i | -7 | . | .
COc1cc(NC(=O)Cn2cnc(S(=O)(=O)N3CCc4ccccc43)c2)cc(OC)c1OC | i | i | 23 | 0% | -22%
CCC(C)(C)n1nnnc1C(c1cc2ccc(OC)cc2[nH]c1=O)N1CCCCC1 (stereo unspecified) | i | i | -21 | 12% | 55%[0.0737 µM]
CCCC(=O)NC(c1ccc(Cl)cc1Cl)c1ccc2cccnc2c1O (stereo unspecified) | i | ? | 124 | 0.65µM* | ?
Cn1c(=O)c2cc(C(=O)N3CCN(c4ccc(Cl)cc4)CC3)sc2c2ccccc21 | i | i | . | . | .
N#CC(c1ccc(Cl)cc1)c1ccc(Cl)nn1 (stereo unspecified) | i | i | -8 | -10% | ?
O=C(NCc1ccccc1)C1Cc2c(-c3ccc4c(c3)OCO4)ccnc2O1 (stereo unspecified) | 1.2µM* | 0.82µM* | 60 | . | .
COc1ccc2c(c1)C(C)=CC(C)(C)N2S(=O)(=O)c1ccc(Br)cc1 | 3.3µM* | 4.1µM* | 82 | 18µM* | ?
CCCNc1nc2c(c(=O)n(C)c(=O)n2C)n1Cc1cccc(C)c1 | 9.2µM* | ? | 14 | 11% | 5%
